# Rows were chosen to be rich in hits. Some 9.9% of all compounds tested hit in one or more screens of this group.
# Tau fibril FP: tau fibrillization inhibition (FP). AID 1468. Potency, µM (titrated, usually from 57.7 µM), for inactives: at the highest dose activity, negative = inhibition, actives largely listed as inhibitors. P10636. 280,000 tested, 0.39% active. K18 P301L tau heparin fibrillization, Alexa594 FP, 6 h; active means well fitted curve in the direction sought with a large enough effect; inconclusive means small, poorly fitted or top-dose-only effect, or another doubt; inactive means no such curve, though single readings can be large; an effect the other way counts as inactive or inconclusive; further: nearly all actives have a fitted effect of over 55% in size
# Target sequence (P10636 561-689 P618L limits assumed): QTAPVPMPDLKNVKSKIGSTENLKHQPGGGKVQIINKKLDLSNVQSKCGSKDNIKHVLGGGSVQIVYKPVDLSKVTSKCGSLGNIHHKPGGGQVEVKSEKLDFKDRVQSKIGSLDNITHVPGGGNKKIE
#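 Human K18 P301L fragment (15 uM unlabeled plus 0.24 uM Alexa 594-labeled) in 100 mM sodium acetate pH 7 with compound, aggregation induced by 20 uM heparin for 6 hr at 37 C. ThT (30 uM) added for 1 hr, then Alexa 594 FP read.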
# HPGD block: inhibitors of human 15-hydroxyprostaglandin dehydrogenase (HPGD). purified HPGD, NADH fluorescence kinetic, PGE2 substrate. 150,000 tested, 4.3% active. P15428. AID 894. Potency, µM, for inactives: at the highest dose activity change, negative = inhibition, most hits filed as inhibitors
#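 NADH formation kinetics: reaction with 30 uM PGE2 and 1 mM NAD+ (final), 20 nM enzyme, Tris-HCl pH 8 with Tween 20, after 15 min compound preincubation at room temperature. Fluorescence change, last versus first of five reads.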
# Tau ThT inhib: tau fibrillization inhibition (ThT binding); AID 1460; P10636; Potency, µM (highest dose often 57.4 µM), inactives show top-dose activity, negative = inhibition, hits mostly inhibitors; recombinant tau K18 P301L, heparin-induced fibrillization, ThT fluorescence; 270,000 tested, 2.1% active; active means well fitted curve in the direction sought with a large enough effect; inconclusive means small, poorly fitted or top-dose-only effect, or another doubt; inactive means no such curve, though single readings can be large; an effect the other way counts as inactive or inconclusive; further: nearly all actives have a fitted effect of over 55% in size
#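 Recombinant human tau K18 fragment […] carrying P301L, 15 uM unlabeled plus 0.24 uM Alexa 594-labeled, was fibrillized with 20 uM heparin in 100 mM sodium acetate pH 7 for 6 hr at 37 C; 30 uM ThT fluorescence read after 1 hr.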
# KDM4E inh: inhibitors of human JMJD2E histone demethylase; B2RXH2; JMJD2E catalytic domain, FDH-coupled NADH fluorescence (FDH is formaldehyde dehydrogenase); Potency, µM (series often up to 57.1 µM), without a hit: top-dose activity change, negative = inhibition, usual class: inhibitors; 230,000 tested, 1.6% active;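 further: 0% = wells with enzyme and -100% = buffer wells without enzyme; nearly all actives have a fitted effect of over 50% in size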
# Target sequence (B2RXH2 1-337 limits assumed): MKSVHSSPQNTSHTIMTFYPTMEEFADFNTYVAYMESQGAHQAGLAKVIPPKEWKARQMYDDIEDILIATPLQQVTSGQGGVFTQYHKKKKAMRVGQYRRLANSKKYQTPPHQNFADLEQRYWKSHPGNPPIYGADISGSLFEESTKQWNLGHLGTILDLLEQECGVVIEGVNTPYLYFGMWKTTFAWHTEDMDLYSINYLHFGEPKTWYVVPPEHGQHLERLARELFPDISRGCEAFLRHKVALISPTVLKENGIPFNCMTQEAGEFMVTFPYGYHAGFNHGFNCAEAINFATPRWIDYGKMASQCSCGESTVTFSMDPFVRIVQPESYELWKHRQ
# Tau fluor counter: counter-screen for tau fibril formation inhibitors. 280,000 tested, 0.93% active. Potency, µM (titrated, usually from 57.7 µM), for the others: at the highest dose activity change, negative = decrease. tau K18 P301L (four-repeat tau fragment) Alexa594 fluorescence, heparin fibrillization; active means well fitted curve in the direction sought with a large enough effect; inconclusive means small, poorly fitted or top-dose-only effect, or another doubt; inactive means no such curve, though single readings can be large; an effect the other way counts as inactive or inconclusive; further: nearly all actives have a fitted effect of over 55% in size
#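 Human K18 P301L tau (15 uM unlabeled plus 0.24 uM Alexa 594-labeled, final) in 100 mM sodium acetate pH 7 was mixed with compound and 20 uM heparin and incubated 6 hr at 37 C.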
# ALDH1A1 block: blocks purified human ALDH1A1 activity; P00352; Purified ALDH1A1, NADH fluorescence, propionaldehyde substrate; Potency, µM (series often up to 75.3 µM), without a hit: top-dose activity, negative = inhibition, hits mostly inhibitors; 220,000 tested, 7.3% active;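 further: plate controls were no enzyme wells and a reference inhibitor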
# Active calls of the source: *; ? = inconclusive; / = no result shown; [ ] = another dose, or the depositor's remark. Unless noted, the call rests on the fitted dose curve; in most records, active means well fitted inhibition curve with a large enough effect (not every such curve was filed as active); inconclusive means small, poorly fitted or top-dose-only effect, or another doubt; inactive means no such curve, though single readings can be large or run the other way. Unless noted, on the % scale 0 is the no-effect control and ±100 the full control effect; potency means the concentration at half of the fitted maximal effect.
SMILES,Tau fibril FP,HPGD block,Tau ThT inhib,KDM4E inh,Tau fluor counter,ALDH1A1 block
CN1C(=O)C(c2nnc(Nc3cccc4ccccc34)s2)C2CC1(C)Oc1ccccc12 (centres undefined),-2.5%,-24.2%,1.8%,-1.2%,-0.8%,?
COc1ccccc1N(C)S(=O)(=O)c1ccc(C(=O)NC2=NCCS2)cc1,-14.4%,1.6%,-14.5%,1.5%,-9.4%,-4.0%
CCOC(=O)C1CCCN(C(=O)c2sc3nc(-c4ccc(F)cc4)cn3c2C)C1 (centres undefined),2.2%,-43.6%,-9.6%,-4.2%,-12.2%,10µM*
COc1ccc(-n2cnc3cc(C(=O)NCCC4=CCCCC4)ccc32)cc1,0.8%,/,?,/,-20.4%,/
COc1ccc(N(C2=NCCCS2)S(=O)(=O)c2ccc(C(C)(C)C)cc2)cc1,-1.4%,/,-2.9%,0.9%,0.9%,0.794µM*
O=C(CCC1CCCC1)NC1CCCCC1,3.7%,15.8µM*,-8.6%,6.8%,-3.5%,6.9%
CN(C)[C@@H]1CCC[C@@H]1OC(=O)C(c1ccccc1)c1ccccc1,0.5%,-7.2%,12.7%,-8.8%,9.4%,11.8%
CSc1nc(N(CCO)CCO)c2sc3nc(-c4ccco4)c4c(c3c2n1)CCC4,?,?,25.1µM*,7.3%,?,?
CCC1=C(OC(=O)N(CC)CC)N2C(=O)OC(=NCCOC)[C@]2(Cc2ccccc2)[C@H]2C1=CC[C@H]1C(=O)N(CC(=O)OC)C(=O)[C@H]12,0.0%,-2.7%,-15.8%,-14.7%,-15.6%,9.1%
COc1ccc(OC)c(NC(=O)CSCC(=O)O)c1,-8.5%,-14.0%,-9.7%,-26.1%,-6.9%,20µM*
CCCc1nc2c(nnn2Cc2ccccc2Cl)c(=O)[nH]1,-3.1%,/,2.6%,10.7%,-0.4%,3.9%
CCC1CCCCN1C(=O)Cn1c(=O)n(-c2ccc(Cl)c(Cl)c2)c(=O)c2c(C)c(C(=O)N(C)C)sc21 (centres undefined),-8.4%,/,-2.3%,/,-5.8%,/
CCc1cccc(N(C)C(N)=Nc2cccc3ccccc23)c1,?,5.1%,-9.2%,3.5%,-22.0%,-4.1%
C=CCn1c(N)c(C(=O)NCCC2=CCCCC2)sc1=S,3.0%,14.1µM*,?,-13.6%,?,3.55µM*
O=C(Nc1ccc2c(c1)Cc1ccccc1-2)[C@@H]1[C@H](C(=O)O)[C@]2(Cl)C(Cl)=C(Cl)[C@@]1(Cl)C2(Cl)Cl,/,-15.6%,/,/,/,-0.7%[13.5 µM]
O=C(NCCc1ccccc1)c1cc(S(=O)(=O)N2CCCCC2)c[nH]1,-8.1%,/,5.7%,/,-6.2%,/
COc1cccc(-n2nnc3c(=O)n(Cc4ccc(F)cc4)cnc32)c1,-8.2%,28.2µM*,1.8%,-21.4%,-10.2%,3.7%
Cc1ccc(-c2nnc(N3CCN(C(=O)CN4CCOCC4)CC3)c3ccccc23)cc1,-1.4%,-10.5%,0.8%,2.3%,11.8%,17.8µM*
CN(C)C(=O)NC(NC(=S)Nc1ccccc1)C(Cl)(Cl)Cl (centres undefined),?,/,-12.6%,-2.5%,-12.3%,12.6µM*
O=C(c1ccco1)N1CCN(C(c2ccccn2)c2nnnn2C2CCCC2)CC1 (centres undefined),-6.7%,-5.7%,?,-2.6%,-10.8%,12.6µM*
Cc1nc(-c2cccc(S(=O)(=O)N3CC(C)OC(C)C3)c2)cs1 (centres undefined),-2.4%,-6.8%,-2.2%,-1.1%,0.7%,2.9%
C=CCOC(=O)C1=C(C)Nc2nnnn2C1c1ccc(OC)cc1OC (centres undefined),-3.4%,-4.9%,1.4%,-6.7%,-8.8%,?
Oc1ccc(N2CCN(C(c3cccs3)c3nnnn3CCc3ccccc3)CC2)cc1 (centres undefined),-0.1%,-3.9%,?,?,?,25.1µM*
C/C(=N\NS(=O)(=O)c1ccc(C)c([N+](=O)[O-])c1)c1cccs1,3.3%,/,-9.9%,-5.6%,-13.5%,31.6µM*
COc1cc(C#N)c(NC(=O)CN2CCC(C(N)=O)CC2)cc1OC,1.4%,/,2.3%,-1.9%,0.0%,-2.4%
Nc1nc(Nc2cccc(Cl)c2)n[nH]1,0.8%,/,?,3.3%,-25.3%,/
Cc1ccc(C(=O)NCCSc2ccccc2)cc1S(=O)(=O)Nc1ccccc1,-14.2%,-8.8%,-1.6%,-0.6%,?,?

# Screening data as filed in PubChem BioAssay.
